Experimental data from PubChem BioAssay (Tox21).
Results filed as inconclusive are left out. Entries that show only a call come without a potency. A number with no mark means an inactive call. Activity calls are given as the source filed them. Calls come from the whole dose curve.

biological target: D(2) dopamine receptor (Homo sapiens) (UniProt P14416); assay: Dopamine D2 receptor (DRD2) small molecule agonists, cell-based qHTS assay (AID 1963594); conditions: HEK293-DRD2 cAMP HTRF, agonist mode, 30 min; series mostly up to 92.4 µM; activation: at the top concentration; note: nearly all actives have a fitted effect of over 35% in size
Sequence (P14416 whole entry, looked up): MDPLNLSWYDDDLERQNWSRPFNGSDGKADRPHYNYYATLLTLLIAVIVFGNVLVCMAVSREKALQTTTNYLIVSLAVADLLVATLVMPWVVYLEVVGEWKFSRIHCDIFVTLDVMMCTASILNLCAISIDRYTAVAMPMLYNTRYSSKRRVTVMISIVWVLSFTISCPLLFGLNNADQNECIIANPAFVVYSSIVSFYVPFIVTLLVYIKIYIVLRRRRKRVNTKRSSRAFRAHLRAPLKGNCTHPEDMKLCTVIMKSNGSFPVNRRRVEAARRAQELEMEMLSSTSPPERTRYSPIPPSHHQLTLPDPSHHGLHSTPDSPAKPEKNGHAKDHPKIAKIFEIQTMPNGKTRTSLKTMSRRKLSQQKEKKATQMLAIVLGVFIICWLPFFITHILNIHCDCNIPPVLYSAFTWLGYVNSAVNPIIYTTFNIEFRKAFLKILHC
Description: National Center for Advancing Translational Sciences [NCATS]
Division of Preclinical Innovation [DPI]
U.S. Environmental Protection Agency [EPA]
National Institutes of Environmental Health Sciences [NIEHS]
National Toxicology Program [NTP]
U.S. Food and Drug Administration [FDA]
DRD2 is the D2 subtype of the dopamine receptor, which is coupled to Gi subtype of G protein-coupled receptor. This G protein-coupled receptor inhibits adenylyl cyclase activity. The DRD2-HEK293 cell line stably expressing D2 dopamine receptor can be used for screening agonists and antagonists of interactions between D2 and its ligands. The Hek293-DRD2 cAMP assay is based on HTRF technology. It measures changes of cAMP accumulation in response to Gi coupled GPCR activation or inhibition.
Tox21 Assay Protocol Summary:
DRD2-Hek293 cells were dispensed at 600 cells/3uL/well in 1536-well white plates using a Multidrop Dispenser. After the assay plates were incubated at a 37 C/5% CO2 incubator for 24 h, 1 uL of Ro20-1724 at final concentration of 0.1 mM was transferred to the assay plate by a Flying Reagent Dispenser. Following Ro20-1724 addition, 23 nL of compound dissolved in DMSO, positive controls or DMSO only was added to the assay plates via Wako pintool station. The assay plates were incubated at room temperature for 10 min. Next, 1 uL of NKH477 at 200nM was added into the plates. After the assay plates were incubated at room temperature for an additional 30 min, 2.5 ul/well of cAMP-d2 and 2.5 ul/well of anti-cAMP-cryptate were added respectively into the assay plates using a Flying Reagent Dispenser. The plates were incubated at room temperature for 1 h. The fluorescence intensity in the plates was measured at 340 nm excitation and 665 & 620 nm emission by an Envision plate reader.

SMILES	Potency	activation
CN(C)c1nc(=O)n(C2CCCCC2)c(=O)n1C	inactive	–
CC(C)[N+](C)(CCC(C(N)=O)(c1ccccc1)c1ccccc1)C(C)C	–	11.5% [at 42.5 µM]
CCC(=O)OC1(c2ccccc2)CCN(C)CC1	–	5.45%
C=CCOC(N)=O	–	-0.159%
C[C@]12CC[C@H]3[C@@H](CC=C4C[C@@H](O)CC[C@@]43C)[C@@H]1CC[C@@H]2O	–	7.69% [at 42.5 µM]
CCOP(=S)(OCC)OP(=S)(OCC)OCC	inactive	–
Cc1ccc2c(c1N)C(=O)c1ccccc1C2=O	inactive	–
O=[N+]([O-])O	inactive	–
CN(C)CCc1c[nH]c2cccc(OP(=O)(O)O)c12	–	-2.19%
COc1ccc2c3c1O[C@H]1[C@@H](O)C=C[C@H]4[C@@H](C2)N(C)CC[C@@]341	–	-0.409%
CCOc1cc(C=O)ccc1O	–	1.99%
CC(C)c1ccc(NC(=O)N(C)C)cc1	–	7.1%
O=C(CCl)CCl	–	1.19%
C=CCCl	–	-2.56%
COCCC#N	–	2.54%
Nc1ccc(N)cc1	inactive	–
Cc1ccc2ccccc2c1	–	0.413%
C=CCN=C=S	inactive	–
O=C(O)CCCc1ccc(N(CCCl)CCCl)cc1	inactive	–
CCC[CH2][Sn]([Cl])([Cl])[CH2]CCC	inactive	–

SMILES	Potency	activation
O=S(=O)(c1ccc(O)cc1)c1ccc(O)cc1	inactive	–
CCn1cc[n+](C)c1	inactive	–
O=P(O)(O)CCCl	inactive	–
Cc1ccc(CCl)cc1	–	0.41%
Cc1cc(Cl)ccc1OC(C)C(=O)O (stereo not given)	–	-1.58%
C[C@]12CCC(=O)C=C1CC[C@@H]1[C@@H]2CC[C@@]2(C)[C@H]1CC[C@]2(C)O	inactive	–
CN(CCCC(=O)c1cccnc1)N=O	–	5.49%
COC(=O)C(Br)CBr (stereo not given)	–	-9.05%
Cc1cccc(C#N)c1	–	0.0669%
C=CCO	inactive	–
CN(C)[C@@H]1C(=O)C(C(N)=O)=C(O)[C@@]2(O)C(=O)C3=C(O)c4c(O)cccc4[C@@](C)(O)[C@H]3[C@H](O)[C@@H]12	inactive	–
N#CC(c1ccccc1)c1ccccc1	inactive	–
CCCCCCCCCCCCCCCCCC(=O)O	inactive	–
C[C@H]1C(=O)O[C@@H]2CCN3CC=C(COC(=O)[C@](C)(O)[C@]1(C)O)[C@H]23	inactive	–
c1ccc(CN2CCNCC2)cc1	–	-15.8% [at 240 µM]
Nc1ccc(-c2ccccc2)cc1	inactive	–
Cc1cc(Cl)ccc1O	inactive	–
CNC(=O)Oc1c(C(C)(C)C)cc(C)cc1C(C)(C)C	–	-0.454%
ClC1=C(Cl)C2(Cl)C3C(Cl)C=CC3C1(Cl)C2(Cl)Cl (stereo not given)	–	-3.31%
O=c1ccc(=O)[nH][nH]1	inactive	–
